Values joined by “and” are separate entries in the source; they are usually repeats but may differ in a detail not shown here. Identical values can stand only once. Out of some 5,500 compounds screened, about 2,000 (36%) were called active. Inconclusive results (about 18%) are left out. No stated cut-off is given here; in the data, active means normalized growth mostly below about 0.91 (no sharp cut-off); inconclusive means no clear call, values can overlap the other calls; inactive means mostly above about 0.92. Some of the results follow.
Assay: chemical genetic growth profiling, strain panel (AID 1159580);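 further: tested at 20 µM; growth read once vehicle control cultures reached saturation at 30 °C; 1 = growth at the plate median or of vehicle wells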
Settings: S. cerevisiae deletion strains, growth OD

Measured: normalized growth

Cc1onc(-c2ccccc2Cl)c1C(=O)N[C@@H]1C(=O)N2[C@@H]1SC(C)(C)[C@@H]2C(=O)O
inactive: locus YAL013W, strain DEP1, stronger effect = lower value 1.01 | locus YAL021C, strain ccr4, stronger effect = lower value 1.06 | locus YAL026C, strain drs2, stronger effect = lower value 1.02 | locus YAL030W, strain snc1, stronger effect = lower value 1.02 | locus YBL061C, strain skt5, stronger effect = lower value 1.02 | locus YBR009C, strain hhf1, stronger effect = lower value 0.994 | locus YBR021W, strain FUR4, stronger effect = lower value 1.02 | locus YBR023C, strain chs3, stronger effect = lower value 1.03 | locus YBR171W, strain sec66, stronger effect = lower value 1.03 | locus YBR229C, strain ROT2, stronger effect = lower value 1.01 | locus YBR231C, strain swc5, stronger effect = lower value 1.03 | locus YBR279W, strain paf1, stronger effect = lower value 1 | locus YCL011C, strain gbp2, stronger effect = lower value 1.02 | locus YCL016C, strain dcc1, stronger effect = lower value 1.01 | locus YCL029C, strain bik1, stronger effect = lower value 1.05 | locus YCL069W, strain vba3, stronger effect = lower value 1.03 | locus YCR088W, strain abp1, stronger effect = lower value 1.01 | locus YDL005C, strain med2, stronger effect = lower value 1.02 | locus YDL035C, strain GPR1, stronger effect = lower value 1 | locus YDL040C, strain nat1, stronger effect = lower value 1.02 | locus YDL074C, strain BRE1, stronger effect = lower value 1.03 | locus YDL101C, strain DUN1, stronger effect = lower value 1.01 | locus YDL134C, strain PPH21, stronger effect = lower value 1.01 | locus YDL185W, strain tfp1, stronger effect = lower value 1.01 | locus YDL192W, strain arf1, stronger effect = lower value 1.01 | locus YDR001C, strain nth1, stronger effect = lower value 1.04 | locus YDR069C, strain doa4, stronger effect = lower value 1.03 | locus YDR101C, strain arx1, stronger effect = lower value 1.02 | locus YDR137W, strain rgp1, stronger effect = lower value 0.971 | locus YDR150W, strain NUM1, stronger effect = lower value 1 | locus YDR159W, strain sac3, stronger effect = lower value 1 | locus YDR162C, strain NBP2, stronger effect = lower value 1.02 | locus YDR195W, strain ref2 1.03 | locus YDR297W, strain sur2, stronger effect = lower value 1.02 | locus YDR318W, strain mcm21, stronger effect = lower value 1.03 | locus YDR334W, strain swr1, stronger effect = lower value 1 | locus YDR335W, strain msn5, stronger effect = lower value 1.01 | locus YDR388W, stronger effect = lower value 1.02 | locus YDR392W, strain spt3, stronger effect = lower value 0.998 | locus YDR502C, strain sam2, stronger effect = lower value 1.02 | locus YEL003W, strain gim4, stronger effect = lower value 1.02 | locus YEL037C, strain rad23, stronger effect = lower value 1.02 | locus YEL061C, strain CIN8 (second series), stronger effect = lower value 1.02 | locus YEL061C, strain CIN8, stronger effect = lower value 1.01 | locus YER015W, strain faa2, stronger effect = lower value 1.02 | locus YER016W, strain bim1, stronger effect = lower value 0.994 | locus YER110C, stronger effect = lower value 1.01 | locus YER111C, strain swi4, stronger effect = lower value 1.03 | locus YER155C, strain BEM2 (second series), stronger effect = lower value 1.06 | locus YER155C, strain BEM2, stronger effect = lower value 1.01 | locus YER167W, strain BCK2, stronger effect = lower value 1.01 | locus YFR010W, strain ubp6, stronger effect = lower value 1.02 | locus YGL078C, strain dbp3, stronger effect = lower value 1.02 | locus YGL086W, strain mad1, stronger effect = lower value 1.01 | locus YGL167C, strain pmr1, stronger effect = lower value 1.03 | locus YGL173C, strain kem1, stronger effect = lower value 1.01 | locus YGL227W, strain vid30, stronger effect = lower value 1.01 | locus YGL240W, strain doc1, stronger effect = lower value 1.02 | locus YGL248W, strain PDE1, stronger effect = lower value 1.02 | locus YGL253W, strain hxk2, stronger effect = lower value 1.02 | locus YGR078C, strain PAC10, stronger effect = lower value 1.01 | locus YGR135W, strain pre9, stronger effect = lower value 1.03 | locus YGR229C, strain SMI1, stronger effect = lower value 1.02 | locus YGR252W, strain gcn5, stronger effect = lower value 1.05 | locus YHR013C, strain ard1, stronger effect = lower value 1.04 | locus YHR027C, strain rpn1, stronger effect = lower value 1.02 | locus YHR030C, strain SLT2, stronger effect = lower value 1.01 and 1 | locus YHR079C, strain IRE1 (second series), stronger effect = lower value 1.02 | locus YHR079C, strain IRE1, stronger effect = lower value 1 | locus YHR094C, strain hxt1, stronger effect = lower value 1.02 | locus YHR129C, strain ARP1, stronger effect = lower value 1.01 | locus YHR142W, strain chs7, stronger effect = lower value 1.02 | locus YHR200W, strain rpn10, stronger effect = lower value 1.03 | locus YIL066C, strain RNR3, stronger effect = lower value 1.01 | locus YIL073C, strain SPO22, stronger effect = lower value 1.06 | locus YIL125W, strain kgd1, stronger effect = lower value 1.03 | locus YIR030C, strain dcg1, stronger effect = lower value 1.02 | locus YJL092W, strain hpr5, stronger effect = lower value 1.03 | locus YJL095W, strain BCK1 (second series), stronger effect = lower value 1.02 | locus YJL095W, strain BCK1, stronger effect = lower value 1.02 and 0.998 | locus YJL115W, strain asf1, stronger effect = lower value 1.01 | locus YJL129C, strain trk1, stronger effect = lower value 1.05 | locus YJL134W, strain LCB3, stronger effect = lower value 1 | locus YJL154C, strain vps35, stronger effect = lower value 1.03 | locus YJL164C, strain tpk1, stronger effect = lower value 1.01 | locus YJL166W, strain qcr8, stronger effect = lower value 1.03 | locus YJL168C, strain set2, stronger effect = lower value 1.02 | locus YJL187C, strain SWE1 (second series), stronger effect = lower value 1.02 | locus YJL187C, strain SWE1, stronger effect = lower value 1.01 | locus YJR043C, strain POL32, stronger effect = lower value 0.995

Reference: PubChem BioAssay AID1159580 (chemical genetic matrix, 2015)
